The whole screen tested about 52,000 compounds, of which about 4,300 (8.3%) were called active. No stated cut-off is given here; in the data, active means survival mostly below about 52% (no sharp cut-off); inactive means mostly above about 56%. The list comes from a sample in which actives are over-represented; it also holds similar structures and randomly drawn compounds.
Tested on: DeltatarO mutant
Experiment: S. aureus survival, RN4220 and DeltatarO strains – OD600, teichoic acid synthesis inhibitors, primary screen (AID 463173)
Conditions: S. aureus RN4220 wild type/DeltatarO growth, OD600, 18 h, stronger effect = lower value, screened at 18.75 µg/mL (by protocol)

Structure (SMILES)	survival
O=C(NC1CCCCCC1)c1cc2c(Cl)nc3ccccc3c2s1	116% (inactive)
CCC1Oc2ccccc2N(CC(=O)NCc2cc(OC)ccc2OC)C1=O (stereo unspecified)	85% (inactive)
COc1ccc(-c2cc(C(F)(F)F)nc(SCC(=O)NCCc3ccccc3)n2)cc1OC	58% (inactive)
O=C(CCS(=O)(=O)c1nc(-c2ccc3c(c2)OCO3)cc(C(F)(F)F)n1)Nc1ccc(F)c(Cl)c1	23% (active)
COc1ccc(CNc2n[nH]c(-c3ccco3)n2)cc1OC	62% (active)
N#Cc1ccc(OC(=O)c2cc(-c3ccc4c(c3)OCCO4)on2)cc1	117% (inactive)
Cc1ccc(NC(=O)CSc2nc(-c3ccco3)nc3cc(=O)[nH]n23)cc1C	135% (inactive)
COc1ccc(CNCC#N)cc1OC	77% (inactive)
Cc1ccc(OC(=O)c2cc(-c3ccc4c(c3)OCCO4)on2)cc1C	-2% (active)
Cc1ccc(-n2ncc3c(N(C)Cc4ccccc4)ncnc32)cc1	89% (inactive)
CCOc1ccc(-n2c(SCC(=O)N3CCCCCC3)nc3c([nH]c4ccccc43)c2=O)cc1	106% (inactive)
CCOC(=O)c1ccc(NC(=O)CSc2c3c(nc4cc(Cl)ccc24)CCCC3)cc1	68% (inactive)
O=C(CCSCc1cnn(-c2ccccc2)c1-n1cccc1)NCc1ccc(Cl)cc1	63% (inactive)
Cc1ccc(CNS(=O)(=O)c2cc3c(cc2C)NC(=O)CO3)cc1	79% (inactive)
COC(=O)c1ccccc1NC(=O)c1ccc2c(c1)CCN2S(C)(=O)=O	94% (inactive)
O=C(CSc1c2c(nc3ccccc13)CCC2)Nc1ccc(F)cc1	127% (inactive)
O=C(Cn1ccc2cc(S(=O)(=O)N3CCCCCC3)ccc21)NCCc1ccccc1Cl	88% (inactive)
CCOc1ccc(CCNC(=O)CCCn2nc(C)c3sc4ccccc4c3c2=O)cc1	72% (inactive)
COc1ccccc1CNC(=O)Nc1ccc2c(c1)N(C)C(=O)c1ccccc1S2	70% (inactive)
COc1cc2c(cc1OC)C(COc1ccccc1OC)N(C(=O)COc1ccc(Cl)cc1)CC2 (stereo unspecified)	47% (active)
COCCn1c(C)cc(O)c(C(c2ccccc2Cl)N2CCN(c3ccccc3)CC2)c1=O (stereo unspecified)	87% (inactive)
CCc1cccc(NC(=O)CCS(=O)(=O)c2cc(Br)cc3c2N(C(C)=O)CC3)c1	144% (inactive)

Structure (SMILES)	survival
CCOCCCNC(=O)C(=O)Nc1c2c(nn1-c1ccc(OC)cc1)CSC2	83% (inactive)
CCCN(CCC)CC(O)Cn1cc(/C=C/C(=O)c2ccc(OC)cc2)c2ccccc21 (stereo unspecified)	11% (active)
COC(=O)c1sccc1S(=O)(=O)N1CCN(c2ccccc2OC)CC1	74% (inactive)
CSc1ccc(CCNC(=O)c2cnc3c(C)cccn3c2=O)cc1	89% (inactive)
Cc1ccc(NC(=O)c2oc3ccc(S(=O)(=O)N(C)C4CCCCC4)cc3c2C)c(C)c1	73% (inactive)
CCOc1ccc(NC(=O)Nc2ccc3snnc3c2)cc1	110% (inactive)
Cc1cc(C(=O)OC(C)C)ccc1-c1ccc(C=C(C#N)C#N)o1	104% (inactive)
Cc1ccccc1CN1C(=O)c2ccccc2S(=O)(=O)c2ccc(C(=O)OCC3CCCO3)cc21 (stereo unspecified)	71% (inactive)
CC(=O)Nc1ccc(C2=CSC3=NCCN23)cc1	82% (inactive)
CCSc1ncc(Cl)c(C(=O)N(Cc2ccc(N(C)C)cc2)Cc2ccco2)n1	104% (inactive)
COc1ccc(NCc2cc3cc4c(cc3n(CC(=O)Nc3ccc(C)cc3)c2=O)OCO4)cc1	67% (inactive)
Cc1ccc(OCC(=O)Nc2nonc2-c2ccc(Br)cc2)cc1	75% (inactive)
COc1ccc(CNC(=O)CCc2c(C)c3cc4c(C)c(C)oc4cc3oc2=O)cc1OC	104% (inactive)
O=C(NC1CCCCC1)N(Cc1ccccc1)Cc1cc2cc3c(cc2[nH]c1=O)OCCO3	52% (inactive)
Cc1cccc(C(=O)NCc2nc3ccccc3n2Cc2ccccc2Cl)c1	106% (inactive)
Cc1ccc(N2CC(c3nnc(NC(=O)c4ccco4)s3)CC2=O)cc1Cl (stereo unspecified)	77% (inactive)
CCOC(=O)c1cnc2c(ccc3ccccc32)c1Nc1ccccc1OC	28% (active)
Cc1ccc(NC(=O)CCn2nc(-c3ccccc3)c3ccccc3c2=O)c(C)c1	52% (active)
CCOCCCNC(=O)C1CCN(c2nn3cc(-c4ccc(F)cc4)nc3s2)CC1	86% (inactive)
Cc1ccc(NC(=O)c2oc3ccccc3c2NC(=O)c2cc3ccccc3o2)cc1	94% (inactive)
CCN(CC)CC(=O)N1CCCC1=O	100% (inactive)
Cc1oc(-c2ccccc2Cl)nc1CS(=O)(=O)CC(=O)NC(C)CCc1ccccc1 (stereo unspecified)	76% (inactive)

Structure (SMILES)	survival
O=C(NC1CCCCC1)c1ccc2c(c1)N(Cc1ccccc1)C(=O)c1ccccc1S2	46% (active)
O=C(Nc1nc2c(Cl)cccc2s1)c1ccc(S(=O)(=O)N2CCc3ccccc32)cc1	69% (inactive)
CCOc1ccc2nc(N3CCCC(C(=O)NCCc4ccc(SC)cc4)C3)sc2c1 (stereo unspecified)	91% (inactive)
Cc1ccc(C)c(NC(=O)c2cnc(N3CCCC3)nc2C)c1	94% (inactive)
Cc1ccc(-n2c(=O)c3ccccc3n(CC(=O)Nc3cccc(C(F)(F)F)c3)c2=O)cc1	63% (inactive)
COc1ccc2nc(NC(=O)c3nc(S(=O)(=O)Cc4cccc(C)c4)ncc3Cl)sc2c1	49% (inactive)
CCOc1ccc(N(Cc2ccccc2)C(=O)c2nc(S(C)(=O)=O)ncc2Cl)cc1	24% (active)
O=S(=O)(c1ccc(F)cc1)N(Cc1nc(-c2ccccc2)no1)C1CCCCC1	45% (active)
Cc1c[n+](CC(=O)c2ccccc2)c(C)cn1	101% (inactive)
COc1ccc(OCC(=O)Nc2ccc3c(c2)OCO3)cc1	76% (inactive)
Cc1cccc(CS(=O)(=O)c2ncc(Cl)c(C(=O)Nc3nc4ccc(F)cc4s3)n2)c1	-1% (active)
COc1cccc(CNC(=O)c2ccc3c(Cl)c4c(nc3c2)CCCC4)c1	49% (active)
Cc1cc(=O)oc2ccccc12	83% (inactive)
CCOC(=O)c1cccc(Nc2c3c(nc4ccccc24)CCC3)c1	68% (inactive)
CCOC(=O)C1CCN(c2ncnc3c2nnn3C)CC1	37% (active)
Cc1oc2c(cc(NS(=O)(=O)c3ccc(C(C)C)cc3)c3ccccc32)c1C(=O)O	42% (active)
COc1ccc(N2CCN(S(=O)(=O)c3c(C)nc4sc(C)cn4c3=O)CC2)cc1	92% (inactive)
COc1cccc(-c2nc(S(=O)(=O)c3ccc(C)cc3)c(N3CCCCCC3)o2)c1	55% (inactive)
COc1cccc(NC(=O)CN2C=NS(=O)(=O)c3ccccc32)c1	122% (inactive)
Cc1ccccc1CN1C(=O)C(O)(CC(=O)c2cccc(Br)c2)c2ccccc21 (stereo unspecified)	71% (inactive)
CCOc1ccccc1-c1cc(C(=O)N/N=C(\C)c2ccco2)[nH]n1	85% (inactive)
Cn1c(=O)n(CCCc2ccccc2)c(=O)c2c1nc1n2CCN1c1ccccc1	75% (inactive)
